According to PubChem BioAssay (NCI):
The panel holds about 79,000 compounds, 15% with a hit somewhere; the sample as a whole holds those more often. Rule as the data show it: active = growth inhibition above about 70%; inactive = the rest.

Legend:
[1] = NCI Yeast Anticancer Drug Screen. Data for the rad50 strain (AID 155);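 also: 0% = growth of vehicle-only cultures of the same strain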; conditions: S. cerevisiae rad50 strain growth inhibition; at 50.0 µM; stronger effect = higher value
Method in brief: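 Yeast carrying a defined DNA repair defect were exposed to test compounds, and growth was compared with vehicle-treated controls to give percent inhibition.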

[2] = NCI Yeast Anticancer Drug Screen. Data for the mec2-1 strain (AID 157); conditions: S. cerevisiae mec2-1 strain, at 50.0 µM, stronger effect = higher value
Method in brief: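 Mutant yeast (mec2-1) grown with compound; growth inhibition relative to vehicle control reported.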

[3] = NCI Yeast Anticancer Drug Screen. Data for the sgs1 mgt1 strain (AID 161);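 also: 0% = growth of cultures given vehicle only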; conditions: S. cerevisiae sgs1 mgt1 strain, at 50.0 µM, stronger effect = higher value
Method in brief: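 Compounds are added to genetically altered yeast, and growth is compared with cultures given vehicle alone to give percent inhibition.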

[4] = NCI Yeast Anticancer Drug Screen. Data for the cln2 rad14 strain (AID 165);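 also: 0% = growth equal to vehicle treated cultures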; conditions: S. cerevisiae cln2 rad14 strain, at 50.0 µM, stronger effect = higher value
Method in brief: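 Readout is yeast growth inhibition versus vehicle-treated controls, using a strain with cln2 and rad14 alterations exposed to compound.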

[5] = NCI Yeast Anticancer Drug Screen. Data for the bub3 strain (AID 167); conditions: S. cerevisiae bub3 mutant strain, at 50.0 µM, stronger effect = higher value
Method in brief: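 Compounds were applied to a genetically altered yeast strain carrying a cell-cycle control defect. Growth inhibition was scored against vehicle-treated controls.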

[6] = NCI Yeast Anticancer Drug Screen. Data for the mlh1 rad18 strain (AID 175); conditions: S. cerevisiae mlh1 rad18 strain growth inhibition; at 50.0 µM; stronger effect = higher value
Method in brief: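 Genetically defined yeast (DNA repair-deficient) exposed to compounds; growth inhibition determined relative to vehicle.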

Measured: growth inhibition

Cc1ncc(-c2ccccc2)o1
inactive: [1] -20.2% | [2] -21.2% | [3] -1.75% | [4] -7% | [5] -19.9% | [6] -15.7%

Cc1c(C)c(CSC#N)c(C)c(C)c1CSC#N
inactive: [1] 53.8% | [2] -13.6% | [3] -10.1% | [4] -1.9% | [5] 8.2% | [6] 8.55%

Cc1nc2ccccc2c(=O)n1NC(=S)Nc1ccc(Cl)cc1
inactive: [1] 3.6% | [2] -31.2% | [3] 4.25% | [4] -23.6% | [5] -18.4% | [6] -14.9%

O=C1CCCCC1O (stereo not drawn)
inactive: [1] -18.4% | [2] -50.8% | [3] -15.2% | [4] 0.05% | [5] -13.8% | [6] -26.1%

CC(C)CCOC(=O)c1ccccc1Cl
inactive: [1] 17.7% | [2] 18.5% | [3] 11.1% | [4] 12.4% | [5] 0.15% | [6] -14.6%

COC(=O)c1nc(N)nc(C(=O)OC)c1C(=O)c1cccnc1
inactive: [1] -15.2% | [2] -17.8% | [3] -0.35% | [4] -15.3% | [5] -4.7% | [6] 10.1%

CCCCCCCCCCCCCCCCCC#N
inactive: [1] 36.7% | [2] 20.6% | [3] -2.9% | [4] -52.1% | [5] 5.5% | [6] 39.9%

O=CNNC(=O)CN1C(=O)c2ccccc2C1=O
inactive: [1] 3.3% | [2] -0.45% | [3] 3.4% | [4] 17.8% | [5] -3.35% | [6] -6.65%

CO/N=C1\C(O)CC2C(C)(CCC3C2(C)CCC2(C)C4CC(C)(C)CCC4(C)CCC32C)C1C (stereo not drawn)
inactive: [1] 1.9% | [2] -3.8% | [3] -18.5% | [4] -14.1% | [5] -1.45% | [6] -5.85%

CC1(C)C=Cc2c(ccc(C(=O)Cc3ccccc3)c2O)O1
inactive: [1] 24.1% | [2] 17.4% | [3] 26.4% | [4] -8.1% | [5] 16% | [6] 23.1%

CCC1(CC)C(=O)N(C(=O)c2ccc(C)cc2)N(C(=O)c2ccc(C)cc2)C1=O
inactive: [1] 3.65% | [2] -6.1% | [3] 14.6% | [4] 18.1% | [5] 2.8% | [6] -17.3%

O=C(NNC(=S)Nc1ccc(Cl)cc1)C12CC3CC(CC(C3)C1)C2
inactive: [1] -9.4% | [2] 6.15% | [3] -4.15% | [4] 17.4% | [5] 30.8% | [6] 8.7%

COC(=O)c1cncc(C(=O)OC)c1
inactive: [1] -3.9% | [2] -12% | [3] 2.75% | [4] -2.35% | [5] 1.95% | [6] 12.8%

O=c1c(SCc2ccc(Br)cc2)c(SCc2ccc(Br)cc2)cnn1-c1ccccc1
inactive: [1] 22.3% | [2] 4.65% | [3] 13.8% | [4] 34% | [5] 13.4% | [6] 14.8%

CC1(C)CC(N(CCO)CCO)CC(C)(C)N1O
inactive: [1] 4.05% | [2] -2.8% | [3] 11.4% | [4] -1.95% | [5] -7.2% | [6] 5.35%

COc1ccc2c(c1)CCC1=C2CCC(C(=O)O)C1(C)C(=O)O (stereo not drawn)
inactive: [1] 1.9% | [2] -3% | [3] 9.25% | [4] 4.15% | [5] -4.25% | [6] -25.4%

CC(CCOS(C)(=O)=O)OS(C)(=O)=O (stereo not drawn)
inactive: [1] 8.25% | [2] -5.2% | [3] 1.25% | [4] -3.25% | [5] 8.95% | [6] -7.6%

Clc1ccc2c(Cl)ncnc2c1I
inactive: [1] -2.5% | [2] -13.8% | [3] 28.9% | [4] 3% | [5] 4.4% | [6] -4.2%

Cc1cccc(/C=C/c2cccc[n+]2[O-])[n+]1[O-]
inactive: [1] 3.1% | [2] -11.2% | [3] -19.9% | [4] -31.8% | [5] -0.2% | [6] -5.25%

O=[N+]([O-])c1ccccc1C=Nc1ccc2nc(SCc3ccccc3)sc2c1
inactive: [1] 8.15% | [2] 3.65% | [3] 3.95% | [4] 0.7% | [5] -4% | [6] -16.8%

CNC1C(CO)OC(n2cnc3c(N)ncnc32)C1O (stereo not drawn)
inactive: [1] 1.85% | [2] -9.55% | [3] 3.75% | [4] -60.8% | [5] 2.75% | [6] -13.2%

CC1C(C(=O)NCC(c2ccccc2)c2ccccc2)CC2CCCCN21 (stereo not drawn)
inactive: [1] -15.5% | [2] -4.75% | [3] 13.2% | [4] -9.2% | [5] 11.2% | [6] 25.9%

O=C(O)c1ccncc1C(=O)c1csc2ccccc12
inactive: [1] 7.9% | [2] 14.2% | [3] 27.1% | [4] 22.1% | [5] 30.4% | [6] 19.3%

CCC(C)C=O (stereo not drawn)
inactive: [1] 3.9% | [2] -6.3% | [3] -9.2% | [4] 2.2% | [5] 10.4% | [6] -8.3%

O=C1NC(=S)NC(=O)C1=Cc1ccccc1OCc1ccccc1
inactive: [1] -19.4% | [2] -16.1% | [3] -0.55% | [4] -50.6% | [5] 1.6% | [6] -16.6%

CCc1cccc(CC)c1NC(=O)Nc1cc(Cl)ccc1C
inactive: [1] 1.8% | [2] 6.45% | [3] 5.4% | [4] -8.45% | [5] 30.1% | [6] 7.9%

CC1CCC(C(C)C)/C(=N\O)C1 (stereo not drawn)
inactive: [1] 4.8% | [2] -19.4% | [3] -11.9% | [4] -7.7% | [5] -6.4% | [6] 2.05%

CC(=O)c1cccc2ccccc12
inactive: [1] -7.8% | [2] 5.55% | [3] 3.65% | [4] -9.1% | [5] -11.1% | [6] -5.95%

COC(=O)C[C@](O)(CCCC(C)(C)O)C(=O)O[C@@H]1C(OC)=C[C@]23CCCN2CCc2cc4c(cc2[C@H]13)OCO4
inactive: [1] 51.2% | [2] 35.4% | [3] 43.2% | [4] 41% | [5] 43.3% | [6] 42.5%

CN(C)c1ccc(/[N+]([O-])=C/C=C/C=[N+](/[O-])c2ccc(N(C)C)cc2)cc1
inactive: [1] -1.35% | [2] 3.8% | [3] 1.55% | [4] -28.6% | [5] 13.2% | [6] -14.6%

CCCCCCCNc1nc(N)nc(Cl)n1
inactive: [1] -0.15% | [2] -4.6% | [3] 5.75% | [4] 8.75% | [5] -9.4% | [6] 10.9%

CCC1(CC)C(=O)N(C(=O)c2ccccc2)N(C(=O)c2ccc(Cl)cc2)C1=O
inactive: [1] 20.9% | [2] 18.7% | [3] 34.5% | [4] 32.5% | [5] 46.8% | [6] -79.8%

N#CCN1c2ccccc2CCC1Cl (stereo not drawn)
inactive: [1] -10.9% | [2] -17.6% | [3] -5.05% | [4] -7.45% | [5] 11.2% | [6] 12.4%

CCC1(CC)CC(=O)NC1=O
inactive: [1] -4.95% | [2] -11.6% | [3] -40.5% | [4] 1.5% | [5] -26% | [6] -11.1%

Cc1ccc(C(=O)CC2(O)C(=O)Nc3ccccc32)cc1 (stereo not drawn)
inactive: [1] 25.4% | [2] 17.4% | [3] 22.4% | [4] 16.9% | [5] 14.3% | [6] 20.9%

N#CCCN1C(=O)C2(CCC#N)CCCCC2(O)N=C1c1ccccc1 (stereo not drawn)
inactive: [1] -7.35% | [2] 6.15% | [3] 16.5% | [4] -0.5% | [5] 15.2% | [6] 7.7%

NC(=O)c1c[nH]c(=O)cc1O
inactive: [1] -5.35% | [2] -13.6% | [3] 50.2% | [4] 18.8% | [5] 7.3% | [6] 0%

CCOC(=O)NC(C(=O)OCC)(N1CCN(c2cc3c(cc2F)c(=O)c(C(=O)O)cn3CC)CC1)C(F)(F)F (stereo not drawn)
inactive: [1] -10.5% | [2] -25.2% | [3] -11.1% | [4] -24.4% | [5] -7.55% | [6] -5.05%
